Key:
Experiment in all cases: thermal shift delta Tm vs DMSO control; higher = stronger stabilization (binding)
Details in all cases: 12.5 µM; protein concentration 2 µM
LOC_OS01G57100-cb003 = tested on: LOC_OS01G57100-cb003
Method in brief: (§1)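 Rice kinase domain constructs, made in E. coli and purified, were placed in 96-well plates at 2 μM in 19.5 μl of 100 mM potassium phosphate pH 7.5, 150 mM NaCl, 10% glycerol and 5 × SYPRO Orange, with compound in DMSO. A temperature ramp from 25°C to 95°C at 0.05°C/s was used for differential scanning fluorimetry. The melting temperature shift is a triplicate mean compared with DMSO-only protein, derived from Boltzmann fits.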

LOC_OS01G60330-cb001 = tested on: LOC_OS01G60330-cb001
Method in brief: as §1

LOC_OS01G60700-cb002 = tested on: LOC_OS01G60700-cb002
Method in brief: as §1

LOC_OS01G63280-cb003 = tested on: LOC_OS01G63280-cb003
Method in brief: as §1

LOC_OS01G67340-cb003 = tested on: LOC_OS01G67340-cb003
Method in brief: as §1

LOC_OS01G70970-cb002 = tested on: LOC_OS01G70970-cb002
Method in brief: as §1

LOC_OS02G07810-cb001 = tested on: LOC_OS02G07810-cb001
Method in brief: as §1

LOC_OS02G08530-cb003 = tested on: LOC_OS02G08530-cb003
Method in brief: as §1

LOC_OS02G14120-cb001 = tested on: LOC_OS02G14120-cb001
Method in brief: as §1

LOC_OS02G17970-cb001 = tested on: LOC_OS02G17970-cb001
Method in brief: as §1

LOC_OS02G45750-cb003 = tested on: LOC_OS02G45750-cb003
Method in brief: as §1

LOC_OS02G54510-cb004 = tested on: LOC_OS02G54510-cb004
Method in brief: as §1

LOC_OS03G04050-cb001 = tested on: LOC_OS03G04050-cb001
Method in brief: as §1

LOC_OS03G12390-cb001 = tested on: LOC_OS03G12390-cb001
Method in brief: as §1

LOC_OS03G27990-cb004 = tested on: LOC_OS03G27990-cb004
Method in brief: as §1

LOC_OS03G50450-cb001 = tested on: LOC_OS03G50450-cb001
Method in brief: as §1

LOC_OS03G50810-cb003 = tested on: LOC_OS03G50810-cb003
Method in brief: as §1

LOC_OS04G35114-cb001 = tested on: LOC_OS04G35114-cb001
Method in brief: as §1

LOC_OS04G38480-cb003 = tested on: T1, LOC_OS04G38480-cb003
T1 sequence (whole entry): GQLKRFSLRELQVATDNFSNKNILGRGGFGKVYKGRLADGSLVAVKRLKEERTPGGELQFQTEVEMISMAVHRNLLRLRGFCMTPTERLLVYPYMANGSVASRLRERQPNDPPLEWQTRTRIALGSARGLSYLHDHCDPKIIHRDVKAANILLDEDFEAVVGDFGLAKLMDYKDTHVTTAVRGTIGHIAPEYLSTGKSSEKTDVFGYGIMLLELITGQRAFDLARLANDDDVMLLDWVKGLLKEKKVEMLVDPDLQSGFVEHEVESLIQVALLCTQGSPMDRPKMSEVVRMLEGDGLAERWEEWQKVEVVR
Method in brief: as §1

LOC_OS04G41100-cb001 = tested on: T2, LOC_OS04G41100-cb001
T2 sequence (whole entry): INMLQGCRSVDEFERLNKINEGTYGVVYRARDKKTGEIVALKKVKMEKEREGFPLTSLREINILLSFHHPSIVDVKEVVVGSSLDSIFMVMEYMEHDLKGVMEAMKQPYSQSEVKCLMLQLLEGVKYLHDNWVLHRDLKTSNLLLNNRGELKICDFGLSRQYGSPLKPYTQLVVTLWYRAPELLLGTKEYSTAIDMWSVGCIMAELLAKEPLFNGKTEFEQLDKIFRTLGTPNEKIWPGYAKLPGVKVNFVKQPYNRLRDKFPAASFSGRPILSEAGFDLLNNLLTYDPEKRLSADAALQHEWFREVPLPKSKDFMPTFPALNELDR
Method in brief: as §1
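Further: purified Escherichia coli-expressed rice kinase domain construct.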

Structure (SMILES)	thermal shift delta Tm (LOC_OS01G57100-cb003)	thermal shift delta Tm (LOC_OS01G60330-cb001)	thermal shift delta Tm (LOC_OS01G60700-cb002)	thermal shift delta Tm (LOC_OS01G63280-cb003)	thermal shift delta Tm (LOC_OS01G67340-cb003)	thermal shift delta Tm (LOC_OS01G70970-cb002)	thermal shift delta Tm (LOC_OS02G07810-cb001)	thermal shift delta Tm (LOC_OS02G08530-cb003)	thermal shift delta Tm (LOC_OS02G14120-cb001)	thermal shift delta Tm (LOC_OS02G17970-cb001)	thermal shift delta Tm (LOC_OS02G45750-cb003)	thermal shift delta Tm (LOC_OS02G54510-cb004)	thermal shift delta Tm (LOC_OS03G04050-cb001)	thermal shift delta Tm (LOC_OS03G12390-cb001)	thermal shift delta Tm (LOC_OS03G27990-cb004)	thermal shift delta Tm (LOC_OS03G50450-cb001)	thermal shift delta Tm (LOC_OS03G50810-cb003)	thermal shift delta Tm (LOC_OS04G35114-cb001)	thermal shift delta Tm (LOC_OS04G38480-cb003)	thermal shift delta Tm (LOC_OS04G41100-cb001)
COc1ccc(/C=C/C(=O)C2(C(=O)/C=C/c3ccc(OC)c(OC)c3)CCCCC2)cc1OC	2.18 °C	0.27 °C	0.41 °C	0.1 °C	0.3 °C	0.31 °C	0.4 °C	1.47 °C	0.46 °C	0.38 °C	1.45 °C	0.31 °C	0.85 °C	-0.65 °C	0.61 °C	0.8 °C	-0.01 °C	0.96 °C	0.14 °C	0.5 °C
Cc1cc(CS(=O)(=O)c2ccccc2)cc(OCc2ccc(CN3CCC[C@@H]3CO)cc2)c1	0.61 °C	0.03 °C	1.22 °C	-0.1 °C	-0.36 °C	0.62 °C	0.61 °C	0.53 °C	-0.41 °C	0.96 °C	-0.41 °C	0.16 °C	0.65 °C	-0.25 °C	0.41 °C	0.6 °C	0.23 °C	0.57 °C	0.83 °C	0.44 °C
COc1cc2ncnc(Nc3ccc(Cl)cc3F)c2cc1OC	1.2 °C	0.41 °C	1.4 °C	0.51 °C	0.32 °C	0.2 °C	1.32 °C	1.3 °C	4.69 °C	1.1 °C	2.84 °C	0.95 °C	0.25 °C	2.87 °C	0.55 °C	0.36 °C	1.2 °C	7.37 °C	1.81 °C	0.5 °C
COc1ccc(-c2nc(N3CCOCC3)c3sc(CN(C)c4ncc(C(=O)NO)cn4)cc3n2)cn1	2.79 °C	1.04 °C	0.58 °C	0.34 °C	0.21 °C	0.21 °C	1.31 °C	0.97 °C	0.54 °C	0.14 °C	0.52 °C	0.27 °C	0.23 °C	-0.11 °C	0.18 °C	-0.05 °C	0.23 °C	0.64 °C	0.82 °C	0.24 °C
CN1CCC(CNc2ccc3ncc(-c4cccc(OC(F)(F)F)c4)n3n2)CC1 [SGI-1776 free base]	0.83 °C	0.19 °C	0.47 °C	0.98 °C	-0.25 °C	1.79 °C	0.42 °C	2.78 °C	7.23 °C	-0.26 °C	3.47 °C	0.36 °C	-0.12 °C	0.16 °C	0.31 °C	0.18 °C	3.02 °C	4.33 °C	1.08 °C	0.53 °C
N#CC1(c2ccc(NC(=O)c3cccnc3NCc3ccncc3)cc2)CCCC1 [Apatinib]	1.62 °C	0.33 °C	0.74 °C	5.6 °C	0.6 °C	0.01 °C	1.02 °C	0.96 °C	0.6 °C	-0.16 °C	0.45 °C	1.36 °C	0.07 °C	-0.19 °C	0.11 °C	0.69 °C	0.22 °C	0.72 °C	0.83 °C	0.11 °C
